Source: PubChem BioAssay (Buhrlage Lab, Dana-Farber Cancer Institute and Novartis Institutes for BioMedical Research (Cambridge, Mass))
Shown are actives, neighbours in structure and some others; about 12% of the full set was active somewhere.
USP7 block: human USP7 deubiquitinase inhibition; purified USP7, Ub-rhodamine cleavage fluorescence; inhibition, % at 20 µM; 47,000 tested, 0.3% active
UCHL1 inh: human UCHL1 deubiquitinase inhibition | purified UCHL1, Ub-rhodamine cleavage fluorescence | inhibition, % at 20 µM | 47,000 tested, 0.2% active | AID 1645859
USP8 block: blocks human USP8 ubiquitin-rhodamine cleavage. purified USP8, Ub-rhodamine cleavage fluorescence, 30 min. inhibition, % at 20 µM. 47,000 tested, 4.2% active. AID 1645853
USP10 block: human USP10 deubiquitinase inhibition; Q14694; purified USP10, Ub-rhodamine fluorescence, 60 min; inhibition, % at 20 µM; 47,000 tested, 1.1% active; AID 1645856
USP17 inh: inhibitors of human USP17 deubiquitinase; A8MUK1; purified USP17, Ub-rhodamine cleavage fluorescence, 3 h; inhibition, % at 50 µM; 47,000 tested, 6.5% active
USP30 block: blocks human USP30 ubiquitin-rhodamine cleavage; Q70CQ3; purified USP30, Ub-rhodamine cleavage fluorescence; inhibition, % at 25 µM; 47,000 tested, 5.3% active; AID 1645860
Target sequence (Q70CQ3 whole entry, looked up): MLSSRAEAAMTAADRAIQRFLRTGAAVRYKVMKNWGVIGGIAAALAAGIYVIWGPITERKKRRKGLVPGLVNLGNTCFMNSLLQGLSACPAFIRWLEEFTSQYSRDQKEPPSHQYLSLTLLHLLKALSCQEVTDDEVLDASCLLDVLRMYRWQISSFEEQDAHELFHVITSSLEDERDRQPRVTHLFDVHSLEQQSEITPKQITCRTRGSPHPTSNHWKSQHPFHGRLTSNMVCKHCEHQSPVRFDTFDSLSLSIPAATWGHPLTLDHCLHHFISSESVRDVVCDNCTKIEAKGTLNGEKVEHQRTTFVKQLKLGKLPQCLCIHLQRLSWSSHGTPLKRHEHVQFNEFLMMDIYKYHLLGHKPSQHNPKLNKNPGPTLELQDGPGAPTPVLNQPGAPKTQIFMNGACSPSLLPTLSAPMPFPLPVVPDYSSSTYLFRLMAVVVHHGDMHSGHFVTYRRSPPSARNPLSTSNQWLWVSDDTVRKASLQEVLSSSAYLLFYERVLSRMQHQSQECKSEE
Active calls of the source: *; . = no result shown. Cut-off read from the data, not from the text of the source: active = inhibition above about 30%; inactive = the rest.

SMILES	USP7 block	UCHL1 inh	USP8 block	USP10 block	USP17 inh	USP30 block
Cc1noc(-c2csc(C(=O)NCc3ccc(F)cc3)n2)n1	-2	1	-3	0	0	20
Cc1nc(N2CCC(C)CC2)ncc1-c1cc(=O)[nH]c(N2CCCCC2)n1	-1	0	-3	3	-4	-3
Cc1ccc2nc(N3CCc4ccccc4C3)c3nncn3c2c1	3	-2	45*	-7	59*	27
Cc1c(C)n(-c2ccccc2)c2ncn(CC(=O)NCc3ccccc3F)c(=O)c12	10	5	34*	17	7	22
CC(NC(=O)c1ccccc1)c1nc2ccccc2n1CC(=O)Nc1ccc(OC(F)(F)F)cc1 (centres undefined)	9	4	33*	14	12	19
CC(C)CCN1Cc2c(C(=O)NCc3ccccc3)ncn2-c2ccccc2S1(=O)=O	3	5	18	8	19	42*
COc1cc(CNC(=O)c2cnc3c(C)cccn3c2=O)cc(OC)c1OC	8	3	12	0	-21	26
CC(=O)Nc1ccc([C@H]2OCC(=O)N(C3CCOCC3)[C@@H]2CO)cc1	4	6	9	-2	24	51*
O=C(CSc1nc(-c2ccccc2)c2ccccc2n1)NCc1ccc2c(c1)OCO2	2	-3	55*	17	-5	-262
Nc1c(-c2ccc(Cl)cc2)cnc2nc(Sc3ncc(C(F)(F)F)cc3Cl)nn12	9	2	35*	23	26	33*
COc1cccc(CNc2nnc(-n3nc(C)cc3C)c3ccccc23)c1	-3	-5	-30	-2	-11	-14
Cc1n[nH]c(C)c1CC(=O)N1CCN(S(=O)(=O)c2ccc3c(c2)CCC3)CC1	2	2	1	3	6	.
COC(=O)c1cc(NC(=O)COc2ccccc2)ccc1N1CCOCC1	-19	1	-23	0	-4	0
COc1ccc(S(=O)(=O)N2CCCCC2)cc1NC(=O)c1ccc(OCC2CCCO2)cc1 (centres undefined)	-5	0	-9	8	20	47*
CCOc1ccc(N2C(=O)N(CC(=O)c3ccc(F)cc3)c3ccccc3S2(=O)=O)cc1	10	3	15	5	13	13
Cc1c(C(=O)N2CC(C)OC(C)C2)nnn1-c1cccc2c1CCN(C1CCOCC1)C2 (centres undefined)	4	1	9	0	-18	-79
COC(=O)c1cc2c(ccn2-c2ccc(F)cc2)n1C	-13	6	36*	3	-35	-19
COc1cccc(CNC(=O)c2sc3ncnc(N4CCN(C)CC4)c3c2C)c1	-13	-12	-30	-10	-38	-113
c1ccc(-c2nnn3c2nc(NCC2CCCO2)c2ccccc23)cc1 (centres undefined)	-2	0	-1	2	-18	-22
O=C(Cn1cc(S(=O)(=O)Cc2ccc(F)cc2)c2ccccc21)N1CCCCCC1	-81	0	-2	0	-5	-3
CS(=O)(=O)N1CCc2ccc(C(=O)Nc3ccc(F)cc3)cc21	0	0	3	-1	33*	-27
COCCN(Cc1cc2cc(C)ccc2[nH]c1=O)S(=O)(=O)c1ccc(Cl)cc1	0	0	-28	0	33*	28
Cc1sc(NC(=O)CNc2ccccc2)nc1-c1ccc2c(c1)CCN2C(=O)C1CCCCC1	-31	10	63*	14	47*	-2
COc1cccc(CN2C(=O)c3cc4ccccc4n3CC2(C)C(=O)NC2CCCC2)c1 (centres undefined)	5	6	35*	18	11	-106
Cn1nnc2c(N3CC=CCC3)nc(Cc3ccc(Cl)cc3Cl)nc21	4	2	16	-1	18	25
O=C(CN1C(=O)CSc2cccn2-c2ccccc21)NCc1ccc(Cl)cc1	-1	1	-78	0	40*	10
O=C(NCCC1=CCCCC1)c1cc2c(s1)CS(=O)(=O)C2	-2	1	-2	-1	22	.
CCn1c(CN(C)C(=O)Nc2cccc(F)c2)nc2cc(C(=O)N(C)C)ccc21	-2	-5	-26	-2	-13	-40
